# According to paper PMC11062922 (Nature Chemical Biology, 2023):
# Where two headings read alike, the source gives them in different places.
# How the values were obtained:
# TGFBR1 = conditions: read-out: apparent Kd, n = 1
# TNK1 = conditions: read-out: apparent Kd, n = 1
# [1] = compound concentrations:100 nM and 1000 nM (sheet 'Lestaurtinib' of Supplementary Table 1),run:Lestaurtinib_02364_R3,Plate:MR002
# [2] = compound concentrations:100 nM and 1000 nM (sheet 'Lestaurtinib' of Supplementary Table 1),run:Lestaurtinib_02367_R2,Plate:MR003
substance,measurement,setting,value
Lestaurtinib,potency estimated from few doses,TGFBR1; [1],1.63 µM
same,potency estimated from few doses,TGFBR1; [2],1.9 µM
same,potency estimated from few doses,"TGFBR1; compound concentrations:100 nM and 1000 nM (sheet 'Lestaurtinib' of Supplementary Table 1),run:Lestaurtinib_02367_R3,Plate:MR003",2.07 µM
same,potency estimated from few doses,"TGFBR1; compound concentrations:100 nM and 1000 nM (sheet 'Lestaurtinib' of Supplementary Table 1),run:Lestaurtinib_02381_R1,Plate:MR004",2.08 µM
same,potency estimated from few doses,"TGFBR1; compound concentrations:100 nM and 1000 nM (sheet 'Lestaurtinib' of Supplementary Table 1),run:Lestaurtinib_02407_R1,Plate:MR005",2.02 µM
same,potency estimated from few doses,"TGFBR1; compound concentrations:100 nM and 1000 nM (sheet 'Lestaurtinib' of Supplementary Table 1),run:Lestaurtinib_02422_R1,Plate:MR006",0.964 µM
same,potency estimated from few doses,"TGFBR1; compound concentrations:100 nM and 1000 nM (sheet 'Lestaurtinib' of Supplementary Table 1),run:Lestaurtinib_02437_R2,Plate:MR007",1.79 µM
same,potency estimated from few doses,"TGFBR1; compound concentrations:100 nM and 1000 nM (sheet 'Lestaurtinib' of Supplementary Table 1),run:Lestaurtinib_02437_R3,Plate:MR007",0.176 µM
same,potency estimated from few doses,"TGFBR1; compound concentrations:100 nM and 1000 nM (sheet 'Lestaurtinib' of Supplementary Table 1),run:Lestaurtinib_02438_R2,Plate:MR008",1.42 µM
same,potency estimated from few doses,"TGFBR1; compound concentrations:100 nM and 1000 nM (sheet 'Lestaurtinib' of Supplementary Table 1),run:Lestaurtinib_02438_R3,Plate:MR008",1.58 µM
same,potency estimated from few doses,"TGFBR1; compound concentrations:100 nM and 1000 nM (sheet 'Lestaurtinib' of Supplementary Table 1),run:Lestaurtinib_02443_R3,Plate:MR009",1.32 µM
same,potency estimated from few doses,"TGFBR1; compound concentrations:100 nM and 1000 nM (sheet 'Lestaurtinib' of Supplementary Table 1),run:Lestaurtinib_02473_R3,Plate:MR010",1.75 µM
same,potency estimated from few doses,"TGFBR1; compound concentrations:100 nM and 1000 nM (sheet 'Lestaurtinib' of Supplementary Table 1),run:Lestaurtinib_02482_R3,Plate:MR011",1.76 µM
same,potency estimated from few doses,"TGFBR1; compound concentrations:100 nM and 1000 nM (sheet 'Lestaurtinib' of Supplementary Table 1),run:Lestaurtinib_02487_R2,Plate:MR012",1.4 µM
same,potency estimated from few doses,"TGFBR1; compound concentrations:100 nM and 1000 nM (sheet 'Lestaurtinib' of Supplementary Table 1),run:Lestaurtinib_02496_R1,Plate:MR013",1.53 µM
same,potency estimated from few doses,"TGFBR1; compound concentrations:100 nM and 1000 nM (sheet 'Lestaurtinib' of Supplementary Table 1),run:Lestaurtinib_02496_R2,Plate:MR013",1.83 µM
same,potency estimated from few doses,"TGFBR1; compound concentrations:100 nM and 1000 nM (sheet 'Lestaurtinib' of Supplementary Table 1),run:Lestaurtinib_02566_R1,Plate:MR014",0.827 µM
same,potency estimated from few doses,"TGFBR1; compound concentrations:100 nM and 1000 nM (sheet 'Lestaurtinib' of Supplementary Table 1),run:Lestaurtinib_02566_R2,Plate:MR014",1.31 µM
same,potency estimated from few doses,"TGFBR1; compound concentrations:100 nM and 1000 nM (sheet 'Lestaurtinib' of Supplementary Table 1),run:Lestaurtinib_02566_R3,Plate:MR014",1.34 µM
same,potency estimated from few doses,"TGFBR1; compound concentrations:100 nM and 1000 nM (sheet 'Lestaurtinib' of Supplementary Table 1),run:Lestaurtinib_02577_R3,Plate:MR016",1.82 µM
same,potency estimated from few doses,"TGFBR1; compound concentrations:100 nM and 1000 nM (sheet 'Lestaurtinib' of Supplementary Table 1),run:Lestaurtinib_02584_R3,Plate:MR017",1.58 µM
same,potency estimated from few doses,"TGFBR1; compound concentrations:100 nM and 1000 nM (sheet 'Lestaurtinib' of Supplementary Table 1),run:Lestaurtinib_02606_R1,Plate:MR019",2.21 µM
same,potency estimated from few doses,"TGFBR1; compound concentrations:100 nM and 1000 nM (sheet 'Lestaurtinib' of Supplementary Table 1),run:Lestaurtinib_02606_R2,Plate:MR019",2.08 µM
same,potency estimated from few doses,"TGFBR1; compound concentrations:100 nM and 1000 nM (sheet 'Lestaurtinib' of Supplementary Table 1),run:Lestaurtinib_02741_R3,Plate:MR023",1.35 µM
same,potency estimated from few doses,"TGFBR1; compound concentrations:100 nM and 1000 nM (sheet 'Lestaurtinib' of Supplementary Table 1),run:Lestaurtinib_02748_R1,Plate:MR024",1.42 µM
same,potency estimated from few doses,"TGFBR1; compound concentrations:100 nM and 1000 nM (sheet 'Lestaurtinib' of Supplementary Table 1),run:Lestaurtinib_02748_R3,Plate:MR024",1.75 µM
same,potency estimated from few doses,"TGFBR1; compound concentrations:100 nM and 1000 nM (sheet 'Lestaurtinib' of Supplementary Table 1),run:Lestaurtinib_02752_R2,Plate:MR025",1.6 µM
same,potency estimated from few doses,"TGFBR1; compound concentrations:100 nM and 1000 nM (sheet 'Lestaurtinib' of Supplementary Table 1),run:Lestaurtinib_02765_R2,Plate:MR026",2.02 µM
same,potency estimated from few doses,"TGFBR1; compound concentrations:100 nM and 1000 nM (sheet 'Lestaurtinib' of Supplementary Table 1),run:Lestaurtinib_02766_R1,Plate:MR027",1.36 µM
same,potency estimated from few doses,"TGFBR1; compound concentrations:100 nM and 1000 nM (sheet 'Lestaurtinib' of Supplementary Table 1),run:Lestaurtinib_02766_R3,Plate:MR027",1.57 µM
same,potency estimated from few doses,"TGFBR1; compound concentrations:100 nM and 1000 nM (sheet 'Lestaurtinib' of Supplementary Table 1),run:Lestaurtinib_02802_R1,Plate:MR029",1.54 µM
same,potency estimated from few doses,"TGFBR1; compound concentrations:100 nM and 1000 nM (sheet 'Lestaurtinib' of Supplementary Table 1),run:Lestaurtinib_02896_R3,Plate:MR030",0.95 µM
same,potency estimated from few doses,"TGFBR1; compound concentrations:100 nM and 1000 nM (sheet 'Lestaurtinib' of Supplementary Table 1),run:Lestaurtinib_03172_R1,Plate:MR031",1.54 µM
same,potency estimated from few doses,"TGFBR1; compound concentrations:100 nM and 1000 nM (sheet 'Lestaurtinib' of Supplementary Table 1),run:Lestaurtinib_03172_R3,Plate:MR031",1.58 µM
same,potency estimated from few doses,"TGFBR1; compound concentrations:100 nM and 1000 nM (sheet 'Lestaurtinib' of Supplementary Table 1),run:Lestaurtinib_03252_R1,Plate:MR032",1.33 µM
same,potency estimated from few doses,"TGFBR1; compound concentrations:100 nM and 1000 nM (sheet 'Lestaurtinib' of Supplementary Table 1),run:Lestaurtinib_03252_R2,Plate:MR032",1.59 µM
same,potency estimated from few doses,"TNK1; compound concentrations:100 nM and 1000 nM (sheet 'Lestaurtinib' of Supplementary Table 1),run:Lestaurtinib_02339_R1,Plate:MR001",0.22 µM
same,potency estimated from few doses,"TNK1; compound concentrations:100 nM and 1000 nM (sheet 'Lestaurtinib' of Supplementary Table 1),run:Lestaurtinib_02339_R2,Plate:MR001",0.0935 µM
same,potency estimated from few doses,"TNK1; compound concentrations:100 nM and 1000 nM (sheet 'Lestaurtinib' of Supplementary Table 1),run:Lestaurtinib_02339_R3,Plate:MR001",0.256 µM
same,potency estimated from few doses,"TNK1; compound concentrations:100 nM and 1000 nM (sheet 'Lestaurtinib' of Supplementary Table 1),run:Lestaurtinib_02364_R2,Plate:MR002",0.213 µM
same,potency estimated from few doses,TNK1; [1],0.19 µM
same,potency estimated from few doses,"TNK1; compound concentrations:100 nM and 1000 nM (sheet 'Lestaurtinib' of Supplementary Table 1),run:Lestaurtinib_02367_R1,Plate:MR003",0.191 µM
same,potency estimated from few doses,TNK1; [2],0.208 µM
same,potency estimated from few doses,"TNK1; compound concentrations:100 nM and 1000 nM (sheet 'Lestaurtinib' of Supplementary Table 1),run:Lestaurtinib_02407_R3,Plate:MR005",0.213 µM
same,potency estimated from few doses,"TNK1; compound concentrations:100 nM and 1000 nM (sheet 'Lestaurtinib' of Supplementary Table 1),run:Lestaurtinib_02422_R3,Plate:MR006",0.075 µM
